Assay outcomes: PubChem, National Center for Advancing Translational Sciences (NCATS)
HCMV antiviral: inhibitors of human cytomegalovirus; HFF cells, HCMV-luciferase reporter, 72 h; stronger effect = lower value; activity change, negative = inhibition, % at 57.5 µM; 4.5% of 410,000 active; in the data active = activity change below about -60%; inconclusive = no clear call, values can overlap the other calls; inactive = above about -39%
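Two compound doses tested in HFFs infected with HCMV-luciferase, MOI 1 PFU/cell, 72 h at 37C. Lysate luminescence read with OneGlo; data normalized against buffer-only and 10uM Salinomycin inhibitor controls.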
Pf growth 96h: inhibits malaria parasite growth, 96 h. 6.9% of 320,000 active. Potency, µM (doses to about 28.7 µM), most hits filed as inhibitors. P. falciparum luciferase reporter growth, 96 h
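Two parasite generations (96 h, 37 C, 5% CO2) of compound exposure in infected erythrocytes (0.05% parasitemia, 2% hematocrit). Luciferase-reporter P. falciparum; decreased luminescence indicates inhibited growth, aimed at apicoplast-acting delayed death.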
HCV inhibitor: HCV inhibition. Huh7.5.1 HCVcc-Cre infection, luciferase reporter, 44 h. Potency, µM (top dose mostly 41.8 µM), hits mostly inhibitors. 3.4% of 340,000 active. AID 651820
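Reporter virus HCVcc-Cre (~0.5 moi) infects cells exposed to compound; seeding density 1,000 cells/well with 4 h settling beforehand. Luminescence, 15 sec read, taken 44 h post-infection following a 15 min RT substrate incubation.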
Pf growth 48h: P. falciparum growth inhibition at 48 hours (one generation) | P. falciparum luciferase growth in erythrocytes, 48 h | 5.9% of 310,000 active | Potency, µM (titrated, usually from 28.7 µM), most hits filed as inhibitors
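Growth was read as firefly luciferase luminescence after a 48 h, 37 C, 5% CO2 exposure of compounds to reporter-bearing P. falciparum cultures (0.1% parasitemia, 2% hematocrit final) in Albumax-supplemented RPMI 1640.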
SARS PLP yeast: blocks SARS-CoV papain-like protease in a yeast assay | S. cerevisiae expressing SARS-CoV PLpro, growth rescue | Potency, µM (series often up to 32.9 µM), most hits filed as activators | 0.19% of 330,000 active | AID 485353; calls by dose curve; also: nearly all actives have a fitted effect of over 55% in size
Sm TGR block: blocks Schistosoma mansoni thioredoxin glutathione reductase. AID 485364. Potency, µM (series often up to 114 µM), hits mostly inhibitors. Q962Y6. purified TGR, DTNB reduction, TNB absorbance 405 nm. 3% of 360,000 active; also: nearly all actives have a fitted effect of over 60% in size
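TGR 20 nM + NADPH 100 uM (dispensed conc.), cpd preinc 15 min RT; start with NADPH (500 uM addition) then DTNB (15 mM addition). Kinetic TNB absorbance, 405 nm filter. Four-parameter Hill fit across titration.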
A number is an active result; – = inactive; ? = inconclusive; · = not tested or not shown; [ ] = remark or other dose. Sampled rows, rich in hits. Any-hit rate of the full collection: about 15%. Unless noted, calls follow the shape of the dose curve; as a rule, active = well fitted curve in the direction sought with a large enough effect; inconclusive = small, poorly fitted or top-dose-only effect, or another doubt; inactive = no such curve, though single readings can be large; an effect the other way counts as inactive or inconclusive.

SMILES	HCMV antiviral	Pf growth 96h	HCV inhibitor	Pf growth 48h	SARS PLP yeast	Sm TGR block
O=C(NC1CCCC1)c1ccc(CSc2nc3ccncc3n2Cc2ccccc2F)cc1	–	·	·	·	·	–
FC(F)Oc1ccc(NC(=S)NCc2ccccc2)cc1Cl	?	·	13µM	–	–	–
Cn1c(=O)c2c(nc3n2CC(O)CN3c2ccc(O)cc2)n(C)c1=O (stereo unspecified)	–	–	–	–	–	20µM
CC(CNC(=O)c1cc(COc2ccc3ncccc3c2)on1)c1ccccc1 (stereo unspecified)	-76	–	?	?	–	–
COC(=O)c1onc(-c2ccccc2)c1C(=O)OC	–	–[5.75 µM]	–	–	–	–
O=[N+]([O-])c1cccc(S(=O)(=O)NCC2CC3CCC2C3)c1 (stereo unspecified)	–	?	–	–	–	–
C=CCNCCCCOc1c(Cl)cc(C)cc1Br	–	–	–	9.28µM	–	–
O=C(COC(=O)C12CC3CC(CC(C3)C1)C2)Nc1nccs1	?	–	–	–	–	·
Cc1cc(C)nc(Sc2ncnc3sc4c(c23)CCC4)n1	-71	–	–	–	–	–
COc1ccc(CCN(Cc2cc3cccc(C)c3[nH]c2=O)C(=O)NC2CCCCC2)cc1OC	–	2.94µM	–	·	–	–
O=C(Nc1ccc(S(=O)(=O)Nc2ncccn2)cc1)C1CC(=O)N(c2ccc(Cl)cc2)C1 (stereo unspecified)	–	–	–	–	–	–
CCOC(=O)c1cc(S(=O)(=O)Nc2cc(OC)ccc2OC)[nH]n1	–	·	·	·	·	–
COc1cccc(NC(=O)N2CCCC2C(=O)NCc2ccccc2F)c1 (stereo unspecified)	?	10.4µM	–	–	–	–
Clc1ccc(N2CCN(c3ccnc(Cl)n3)CC2)cc1	–	·	?	·	·	·
O=C(Nc1cccc(Cl)c1)c1ccc(-n2cncn2)c([N+](=O)[O-])c1	–	?	?	12µM	–	–
COc1ccc(CN2CCN(C(c3ccc(F)cc3)c3ccc(F)cc3)CC2)c(OC)c1OC	–	6.7µM	1µM	9.5µM	·	·
CCN1CCN(CCCNC(=O)c2cc3c(=O)n(C)c4ccccc4c3s2)CC1	–	·	·	·	·	–
CC1(C)Oc2ccc(C(=O)Nc3ccccc3)cc2N(CC#N)C1=O	–	2.9µM	–	–	–	–
CCCn1c2ccccc2c2cnn(CC(=O)N(Cc3ccccc3)C(C)C)c(=O)c21	–	·	·	·	·	–
COCC1CCN(C(=O)c2ccc3oc(CCc4ccccc4)nc3c2)C1 (stereo unspecified)	–	·	·	·	·	·
CC1(C)C=C(c2ccc(O)cc2)CC(C)(C)N1	–	13.1µM	–	–	?	–
Cc1ccc(S(=O)(=O)c2nnn3c2nc(NCc2ccccc2Cl)c2sccc23)cc1	–	·	·	·	·	–
CC1CN(S(=O)(=O)c2cccc(C(=O)Nc3ccc(S(=O)(=O)NC4=NCCCCC4)cc3)c2)CC(C)O1 (stereo unspecified)	–	?	–	13µM	·	–
COc1ccc(C(=O)Oc2ccc(F)cc2C(=O)/C=C/c2ccc(OC)c(OC)c2)cc1	?	–	–	–	–	–
O=C(O)c1ccc(CN(c2ccccc2)S(=O)(=O)c2ccccc2)cc1	–	–	–	?	–	–
SMILES	HCMV antiviral	Pf growth 96h	HCV inhibitor	Pf growth 48h	SARS PLP yeast	Sm TGR block
Cc1nnc(SCC(=O)Nc2ccc3c(c2)OCO3)o1	-60	13µM	–	–	–	–
COC(=O)c1cc(C)nc(Nc2nc(C(N)Cc3ccc(F)cc3)cs2)n1 (stereo unspecified)	–	·	·	·	·	·
O=C(O)c1ccc(-c2ccc(/C=c3/sc4nc5ccccc5n4c3=O)o2)cc1Cl	–	–	–	–	–	28µM
COc1cc(/C=C(\C#N)C(=O)NCc2ccccc2)ccc1OCc1ccc(C(=O)O)cc1	–	?	–	13µM	–	–
CCCNc1nc(-c2ccccc2)c(C(=O)OCC)cc1C#N	?	–	3.2µM	12µM	–	–
CC(=O)c1cc(-c2ccccc2)n(CCC(=O)Nc2ccc(C(C)C)cc2)c1C	–	·	·	·	·	–
CCN(CC)CCCN(Cc1cc2ccc(C)c(C)c2[nH]c1=O)C(=O)NC1CCCCC1	–	9.28µM	5.62µM	?	–	–
CN1CCN(Cc2cccc(Oc3ccccc3)c2)CC1	–	?	–	·	–	–
COc1ccc(CN2C(=O)C(CC(=O)NC3CCCCC3)CC(C(=O)N(C(C)C)C(C)C)=C2C)cc1 (stereo unspecified)	–	·	·	·	·	·
